For some assays here: Potency and affinity values are given separately.
Legend:
Parameters in all cases: scale not given: direction of the effect not stated beside the values
[1] = biological target: Protein translocase subunit SecA (Escherichia coli (strain K12)) (UniProt P10408); assay: Assay to Identify E. coli SecA ATPase Inhibitors; format: functional; conditions: 30 µM
[2] = biological target: T1, Ubiquitin-activating enzyme e1, putative (Leishmania donovani (strain BPK282A1)) (UniProt E9BSI1); assay: Leishmania donovani Ubiquitin Activating Enzyme (LdE1); format: functional; conditions: 30 µM
T1 sequence (whole entry): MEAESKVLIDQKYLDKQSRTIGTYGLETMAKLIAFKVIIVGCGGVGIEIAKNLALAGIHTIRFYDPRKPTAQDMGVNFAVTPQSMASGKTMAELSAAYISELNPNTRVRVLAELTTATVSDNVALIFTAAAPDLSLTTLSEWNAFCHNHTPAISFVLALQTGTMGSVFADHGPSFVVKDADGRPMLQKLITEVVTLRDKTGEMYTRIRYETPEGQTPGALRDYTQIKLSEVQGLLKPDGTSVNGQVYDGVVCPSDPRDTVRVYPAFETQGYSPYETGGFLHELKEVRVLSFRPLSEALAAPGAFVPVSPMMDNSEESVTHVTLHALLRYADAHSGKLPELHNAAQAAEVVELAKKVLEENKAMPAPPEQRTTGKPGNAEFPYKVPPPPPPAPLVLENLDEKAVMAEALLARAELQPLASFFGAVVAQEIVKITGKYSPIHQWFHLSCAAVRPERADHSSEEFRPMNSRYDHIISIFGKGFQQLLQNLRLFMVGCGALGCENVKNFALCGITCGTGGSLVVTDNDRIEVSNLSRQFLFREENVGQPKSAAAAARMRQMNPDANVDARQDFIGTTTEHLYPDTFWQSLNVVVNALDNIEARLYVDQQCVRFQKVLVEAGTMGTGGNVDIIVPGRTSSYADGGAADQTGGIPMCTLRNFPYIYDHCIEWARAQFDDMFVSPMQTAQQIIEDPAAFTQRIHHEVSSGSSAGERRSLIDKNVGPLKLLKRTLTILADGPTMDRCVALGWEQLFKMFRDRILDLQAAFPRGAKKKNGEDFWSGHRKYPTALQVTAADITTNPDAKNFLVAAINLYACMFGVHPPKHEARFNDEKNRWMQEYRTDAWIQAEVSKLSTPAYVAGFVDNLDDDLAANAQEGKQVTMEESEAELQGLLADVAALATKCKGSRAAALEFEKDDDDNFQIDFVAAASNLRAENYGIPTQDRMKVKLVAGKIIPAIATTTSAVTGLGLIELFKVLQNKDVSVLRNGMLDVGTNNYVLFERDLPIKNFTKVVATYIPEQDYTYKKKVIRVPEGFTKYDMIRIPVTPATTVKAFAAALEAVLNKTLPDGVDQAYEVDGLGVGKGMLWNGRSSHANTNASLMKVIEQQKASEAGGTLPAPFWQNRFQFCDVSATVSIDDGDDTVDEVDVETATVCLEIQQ

[3] = biological target: AMP-activated protein kinase, AMPK (Homo sapiens) (UniProt P54646+O43741+P54619+Q9UGJ0+Q9Y478+Q13131+Q9UGI9); assay: AMP-dependent Kinase enzyme assay. An in vitro enzyme assay that detects ADP turnover that is directly proportional to AMPK activity. This uses naive AMPK that is activated during the assay with MK-8722; format: functional; conditions: 30 µM
[4] = biological target: Sialic acid-binding Ig-like lectin 9 (Homo sapiens) (UniProt Q9Y336); assay: Hs-Siglec9 ALPHAscreen SOP 20170721; conditions: 10 µM
Sequence of Sialic acid-binding Ig-like lectin 9 (Homo sapiens) (Q9Y336 whole entry): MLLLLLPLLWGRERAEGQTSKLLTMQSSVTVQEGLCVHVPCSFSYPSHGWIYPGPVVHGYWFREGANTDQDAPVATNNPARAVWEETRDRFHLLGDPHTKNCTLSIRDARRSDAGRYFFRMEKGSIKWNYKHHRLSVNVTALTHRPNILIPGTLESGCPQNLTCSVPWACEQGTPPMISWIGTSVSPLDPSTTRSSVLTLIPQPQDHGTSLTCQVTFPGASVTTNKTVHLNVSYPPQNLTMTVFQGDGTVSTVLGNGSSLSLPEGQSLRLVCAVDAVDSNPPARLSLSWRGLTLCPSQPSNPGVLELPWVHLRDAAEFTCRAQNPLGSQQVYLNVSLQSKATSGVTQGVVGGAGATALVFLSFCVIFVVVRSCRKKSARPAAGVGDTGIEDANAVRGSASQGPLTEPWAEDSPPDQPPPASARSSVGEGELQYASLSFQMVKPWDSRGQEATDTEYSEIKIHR

[5] = tested on: Trypanosoma cruzi; assay: Trypanosoma cruzi phosphomannomutase and mannose-1-phosphate guanylyltransferase assay; format: functional; conditions: 10 µM
[6] = biological target: T2, Arginase-2, mitochondrial (Homo sapiens) (UniProt P78540); assay: in vitro enzyme assay to detect the production of urea directly proportional to the activity of Arginase II; format: functional; conditions: 33.3 µM; also: in the data most compounds retested in dose-response had high values
T2 sequence (whole entry): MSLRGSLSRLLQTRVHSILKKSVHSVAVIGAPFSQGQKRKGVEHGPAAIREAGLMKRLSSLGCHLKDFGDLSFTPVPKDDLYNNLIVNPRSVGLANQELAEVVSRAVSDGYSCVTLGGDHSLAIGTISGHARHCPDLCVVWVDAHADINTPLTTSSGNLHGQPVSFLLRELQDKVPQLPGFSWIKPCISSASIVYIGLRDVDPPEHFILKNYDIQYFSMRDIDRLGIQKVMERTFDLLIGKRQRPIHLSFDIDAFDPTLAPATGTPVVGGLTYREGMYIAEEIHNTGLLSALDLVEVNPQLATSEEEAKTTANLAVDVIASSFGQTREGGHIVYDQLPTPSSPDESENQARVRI

[7] = biological target: T3, Proteasome subunit beta (Trypanosoma cruzi) (UniProt O96673); assay: Trypanosoma cruzi proteasome chymotrypsin-like activity (TcProtChymo) assay.; also: in the data most compounds retested in dose-response had high values; format: functional; conditions: 9.37 µM
T3 sequence (whole entry): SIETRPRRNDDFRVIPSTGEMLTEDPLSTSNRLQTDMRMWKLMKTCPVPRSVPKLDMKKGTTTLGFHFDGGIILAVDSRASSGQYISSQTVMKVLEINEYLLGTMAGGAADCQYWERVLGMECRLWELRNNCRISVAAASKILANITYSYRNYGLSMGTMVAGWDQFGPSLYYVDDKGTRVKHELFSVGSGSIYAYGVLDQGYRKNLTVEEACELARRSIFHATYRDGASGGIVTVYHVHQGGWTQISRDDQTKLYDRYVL

[8] = organism: Homo sapiens; assay: To identify inhibition of the IFN signalling (Jak-Stat) pathway via expression of an eGFP reporter gene under the control of an IFN-stimulated response element (ISRE) containing MxA promoter.; format: functional; conditions: 30 µM
[9] = biological target: T4, Tyrosyl-tRNA synthetase, putative (Trypanosoma cruzi (strain CL Brener)) (UniProt Q4DSP6); assay: Trypanosoma cruzi tyrosyl tRNA synthetase (TcYRS) _High Tyrosine SOP; format: functional; conditions: 30 µM; also: in the data most compounds retested in dose-response had high values
T4 sequence (whole entry): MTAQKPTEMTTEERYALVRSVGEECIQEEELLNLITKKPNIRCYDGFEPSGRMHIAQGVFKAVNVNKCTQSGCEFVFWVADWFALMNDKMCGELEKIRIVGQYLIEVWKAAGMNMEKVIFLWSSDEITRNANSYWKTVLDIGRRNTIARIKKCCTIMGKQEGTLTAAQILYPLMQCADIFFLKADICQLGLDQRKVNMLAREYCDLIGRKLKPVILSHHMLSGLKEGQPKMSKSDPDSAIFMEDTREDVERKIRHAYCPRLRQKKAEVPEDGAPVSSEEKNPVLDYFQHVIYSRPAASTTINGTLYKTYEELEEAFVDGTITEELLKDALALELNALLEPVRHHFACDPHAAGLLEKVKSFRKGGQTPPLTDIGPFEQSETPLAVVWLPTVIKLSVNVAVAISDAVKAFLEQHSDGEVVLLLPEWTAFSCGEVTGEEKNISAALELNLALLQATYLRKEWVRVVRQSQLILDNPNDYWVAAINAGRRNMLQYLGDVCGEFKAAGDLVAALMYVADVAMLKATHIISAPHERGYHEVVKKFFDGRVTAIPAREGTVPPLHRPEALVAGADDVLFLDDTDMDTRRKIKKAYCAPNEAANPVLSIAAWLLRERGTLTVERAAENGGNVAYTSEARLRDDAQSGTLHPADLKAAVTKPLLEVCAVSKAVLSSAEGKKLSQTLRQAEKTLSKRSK

[10] = biological target: T4, Tyrosyl-tRNA synthetase, putative (Trypanosoma cruzi (strain CL Brener)); assay: Trypanosoma cruzi tyrosyl tRNA synthetase (TcYRS) SOP; format: functional; conditions: 30 µM
[11] = biological target: Chromo domain-containing protein 1 (Saccharomyces cerevisiae (strain ATCC 204508 / S288c) (Baker's yeast)) (UniProt P32657); assay: ScCHD-1 Enzyme Inhibition Assay; format: functional; conditions: 30 µM; also: in the data most compounds retested in dose-response had high values
Sequence of Chromo domain-containing protein 1 (Saccharomyces cerevisiae (strain ATCC 204508 / S288c) (Baker's yeast)) (P32657 whole entry, the tested form may be a part): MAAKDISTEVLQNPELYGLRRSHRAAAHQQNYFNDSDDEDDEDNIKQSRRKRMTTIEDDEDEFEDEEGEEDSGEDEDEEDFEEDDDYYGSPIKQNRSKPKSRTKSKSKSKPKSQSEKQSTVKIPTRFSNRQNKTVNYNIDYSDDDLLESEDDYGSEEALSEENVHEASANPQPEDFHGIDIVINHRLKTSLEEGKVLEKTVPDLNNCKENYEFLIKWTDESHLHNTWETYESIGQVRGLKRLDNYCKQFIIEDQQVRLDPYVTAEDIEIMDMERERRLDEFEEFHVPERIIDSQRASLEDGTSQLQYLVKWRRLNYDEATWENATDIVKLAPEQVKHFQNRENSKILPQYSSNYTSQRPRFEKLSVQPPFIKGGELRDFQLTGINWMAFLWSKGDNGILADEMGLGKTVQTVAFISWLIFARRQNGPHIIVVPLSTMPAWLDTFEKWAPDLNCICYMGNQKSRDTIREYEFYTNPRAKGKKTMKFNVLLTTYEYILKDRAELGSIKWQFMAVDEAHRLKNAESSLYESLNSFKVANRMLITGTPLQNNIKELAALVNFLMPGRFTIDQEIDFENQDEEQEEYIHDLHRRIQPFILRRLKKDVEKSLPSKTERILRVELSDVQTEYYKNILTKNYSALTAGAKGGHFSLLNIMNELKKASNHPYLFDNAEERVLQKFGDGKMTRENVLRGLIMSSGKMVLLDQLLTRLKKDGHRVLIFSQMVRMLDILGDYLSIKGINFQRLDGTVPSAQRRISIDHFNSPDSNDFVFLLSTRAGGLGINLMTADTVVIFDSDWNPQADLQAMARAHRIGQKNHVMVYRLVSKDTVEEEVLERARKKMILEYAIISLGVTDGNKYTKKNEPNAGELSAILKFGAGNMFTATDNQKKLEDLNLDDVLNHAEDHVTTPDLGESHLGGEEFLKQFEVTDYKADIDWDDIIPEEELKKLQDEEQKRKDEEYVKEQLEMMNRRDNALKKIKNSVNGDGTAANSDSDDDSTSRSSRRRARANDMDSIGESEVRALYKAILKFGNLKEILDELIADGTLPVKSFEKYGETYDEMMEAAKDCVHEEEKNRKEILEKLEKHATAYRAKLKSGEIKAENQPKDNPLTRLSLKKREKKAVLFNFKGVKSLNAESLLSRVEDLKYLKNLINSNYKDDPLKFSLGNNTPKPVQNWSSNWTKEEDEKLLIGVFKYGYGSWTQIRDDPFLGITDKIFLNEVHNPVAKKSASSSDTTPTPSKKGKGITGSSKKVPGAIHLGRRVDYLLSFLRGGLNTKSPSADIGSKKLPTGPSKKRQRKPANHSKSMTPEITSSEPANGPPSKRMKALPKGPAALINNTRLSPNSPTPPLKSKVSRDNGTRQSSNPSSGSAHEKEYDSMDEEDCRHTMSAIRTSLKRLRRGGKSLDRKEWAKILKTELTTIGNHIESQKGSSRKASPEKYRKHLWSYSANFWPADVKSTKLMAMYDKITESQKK

Sequence of Protein translocase subunit SecA (Escherichia coli (strain K12)) (P10408 whole entry): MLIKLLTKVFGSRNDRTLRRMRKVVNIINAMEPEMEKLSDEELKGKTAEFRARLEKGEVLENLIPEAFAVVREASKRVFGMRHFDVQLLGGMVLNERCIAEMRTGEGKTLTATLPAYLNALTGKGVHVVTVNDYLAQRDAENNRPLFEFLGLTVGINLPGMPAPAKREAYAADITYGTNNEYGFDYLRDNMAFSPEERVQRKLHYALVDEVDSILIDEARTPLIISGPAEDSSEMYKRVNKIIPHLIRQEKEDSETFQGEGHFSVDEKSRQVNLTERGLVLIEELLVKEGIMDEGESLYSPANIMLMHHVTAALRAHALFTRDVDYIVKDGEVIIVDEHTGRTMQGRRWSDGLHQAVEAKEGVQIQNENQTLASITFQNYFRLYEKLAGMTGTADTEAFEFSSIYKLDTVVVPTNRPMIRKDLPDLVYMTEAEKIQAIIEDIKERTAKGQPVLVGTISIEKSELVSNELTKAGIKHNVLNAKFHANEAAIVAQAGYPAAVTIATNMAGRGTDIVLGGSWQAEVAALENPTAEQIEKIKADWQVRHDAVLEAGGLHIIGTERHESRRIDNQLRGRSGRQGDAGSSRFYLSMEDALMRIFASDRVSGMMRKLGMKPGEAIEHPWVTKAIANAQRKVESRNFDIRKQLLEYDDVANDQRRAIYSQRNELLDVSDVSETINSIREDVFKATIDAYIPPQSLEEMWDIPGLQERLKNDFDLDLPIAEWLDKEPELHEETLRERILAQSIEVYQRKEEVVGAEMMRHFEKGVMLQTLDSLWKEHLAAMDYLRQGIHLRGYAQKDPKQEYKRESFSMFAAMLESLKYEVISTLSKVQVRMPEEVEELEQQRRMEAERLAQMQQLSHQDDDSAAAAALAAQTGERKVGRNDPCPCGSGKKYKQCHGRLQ

Compound	Percent Effect [1] [%]	Percent Effect [2] [%]	Percent Effect [3] [%]	Percent Effect [4] [%]	Percent Effect [5] [%]	Percent Effect [6] [%]	Percent Effect [7] [%]	Percent Effect [8] [%]	Percent Effect [9] [%]	Percent Effect [10] [%]	Percent Effect [11] [%]
Cc1nc(COCc2cnc3n2CCN(CC2CCC2)C3C)cs1 (configuration not stated)	-1.98	-2.67	-6.08	4.28	8.11	-56.8	12.7	-20.7	-1.04	7.5	-4.06
CCS(=O)(=O)N1CCC(c2cc3n(n2)[C@@H](C(F)(F)F)C[C@@H](C)N3)CC1	-3.21	9.46	-29.7	-2.76	-4.15	2.09	4.37	11.3	-1.07	6.49	-7.22
CCn1cnnc1C1CCN(C(=O)c2ccccc2OC)CC1	-2.76	7.79	12.8	2.75	-4.68	-2.13	6.42	25.9	4.85	7.32	-3.6
CS(=O)(=O)N1C[C@@H]2CC[C@H](C1)N(Cc1cscn1)C2=O	-4.04	11	-5.85	7.01	6.35	-4.39	9.85	3.89	6.25	18.5	-6.64
CC(C)n1cc(CN2CCCN(C(=O)c3nccnc3N)CC2)cn1	-3.12	13.5	-6.54	-11.2	-0.586	5.83	17	21.2	8.91	11	5
O=C(CCc1nccs1)N1CCN(c2ccccc2F)CC1	-4.98	7.59	-1.29	-1.48	8.4	-6.46	-2.05	5.18	2.46	8.86	-2.22
O=S(=O)(Cc1ccccc1)NCc1ccco1	-2.2	-1.39	13.3	0.175	0.68	0	-1.4	6.12	3.16	2.56	0.387
COC(C(=O)N1CCN(c2cccc(Cl)c2)C(=O)C1)c1ccccc1 (configuration not stated)	-1.02	0	0.72	1	-2.7	3.33	14.7	0.627	3.7	9.76	-4.32
O=C(NCC1CC1)Nc1cccc(N2CCN(CC3CC3)CC2)c1	-6.91	13.5	-7.28	31.9	5.38	1.24	6.78	-5.11	3.23	16.1	-13.1
O=C(c1ccc2c(c1)OCO2)N1CCCC(n2cccn2)C1 (configuration not stated)	-1.59	10.8	-7.46	-3.52	7.64	-4.01	3.24	27.9	8.37	11.1	-7.12
CN(C)c1cc(C(=O)NCCc2n[nH]c(=O)[nH]2)ccn1	-2.65	2.63	5.52	7.32	-0.487	4.73	7.38	5.92	3.19	5.2	-2.56
O=C(CCc1cscn1)N1CCCC1c1noc(C2CC2)n1 (configuration not stated)	-5.78	16.2	-11.8	6.15	-1.42	-2	11.3	6.02	12.3	16.1	-5.15
CCC(O)CN1CCN(C(=O)c2cccn2Cc2cccs2)CC1 (configuration not stated)	-3.15	5.06	1.52	11.3	-2.17	0.38	-3.03	5.7	4.43	11.4	-5.26
CN(C)c1cc2c(nn1)CCN(C(=O)C1Cc3ccccc3S1)C2 (configuration not stated)	-3.54	10.1	-4.45	16	5.76	1.14	8.27	-10.7	7.39	11.4	9.74
CC(C)(CO)NC(=O)C1CCC(=O)N(Cc2ccc(Cl)cc2)C1 (configuration not stated)	-3.58	1.39	10.2	1.15	-1.26	-3.09	2.81	-9.87	-3.16	0	0.1
COCC1c2nnn(CC3CC3)c2CCN1C(=O)Cc1cccs1 (configuration not stated)	1.82	2.7	-8.03	6.62	4.59	13.7	17.2	7.37	4.3	-58	-3.81
CC(C)c1nccn1C1CCCN(C(=O)c2cnn(C)c2C2CC2)C1 (configuration not stated)	-1.82	13.2	-2.81	-2.13	2.71	-5.75	6.34	-7.13	13.3	25.9	-8.69
CN1CCN(C[C@@H]2OC[C@H]3CN(Cc4ccsc4)CC[C@H]32)CC1	-2.51	0	1.23	-2.48	6.95	-43.2	5.81	-3.23	3.12	0	-4.8
O=C(NCCNC(=O)N1CCC(c2ccccc2)C1)C1CC1 (configuration not stated)	-2.18	18.9	-5.02	22	4.44	2.38	15.5	8.1	2.65	14.6	-0.679
O=S(=O)(NC1=NCN(CCc2cccs2)CN1)c1ccc(F)cc1	1.07	4	3.26	4.09	-4.91	-7.57	14.1	-6.32	5.29	10.3	-10.7
CC(C)c1noc(CCCC(=O)N2CCN(Cc3ccncc3)CC2)n1	-2.42	22.8	-9.61	-9.55	3.87	-6.84	12.2	11.6	5.42	21.5	-6.65
Cc1cc(-c2cnc(NC3CC3)nc2-c2ccc(C)o2)on1	-1.85	13.3	55.8	7.93	3.54	-0.233	2.56	20.4	2.13	14.1	-7.02

From ChEMBL document CHEMBL3988442, “University of Dundee, Small-Polar-MMV Screening Library” (2021)
